According to PubChem BioAssay (EPA / NIEHS):
Results filed as inconclusive are left out. Activity calls are given as the source filed them. The calls were made as follows: active = hit-call score of the fitted dose curve at least 0.9, where 1 is the maximum; inconclusive = response in the unintended direction; inactive = score below 0.9.

Assays:
[1] = Tanguay_ZF_120hpf_ActivityScore_legacy: (Legacy) Oregon State University Tanguay Lab 120 Hour Post-fertilization zebrafish Assay Score for Activity (AID 2283742);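 as to AC50: dechorionated Tropical 5D wild-type zebrafish embryos held singly per well; static exposure from 6 hpf until 120 hpf at 28 °C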
How it was run: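 Dechorionated Tropical 5D embryos, one per well from 6 hpf, statically exposed to 120 hpf at 28 °C in 0.64% DMSO. Mortality and malformations scored binary by brightfield microscopy; activity score combines 18 endpoints, fitted positively versus DMSO.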

[2] = ACEA_AR_agonist_AUC_viability: ACEA Biosciences xCELLigence Real-Time Cell Analysis on Androgen Receptor Agonism for Viability (AID 2283775);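 as to AC50: viability read 80 hours after compound addition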
How it was run: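 Real-time impedance tracking of 22Rv1 growth, readings every 5 min for 5 h then hourly; area-under-curve viability endpoint at 80 hours, relative to DMSO. Compounds at eight concentrations, 1:4 steps, top 100 uM, n = 2.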

[3] = ACEA_AR_antagonist_AUC_viability: ACEA Biosciences xCELLigence Real-Time Cell Analysis on Androgen Receptor Antagonism for Viability (AID 2283776);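 also: 22Rv1 human prostate cancer cells growing on impedance electrode plates; hits lower the growth signal relative to DMSO meaning cytotoxicity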
How it was run: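 Impedance read-out (RT-CES): area under growth curve at 80 h post-dose, loss of signal scored vs DMSO baseline. 22Rv1 cells; 8-pt 1:4 series, top 100 uM final, ≤0.5% DMSO; biological duplicate.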

[4] = test system: Thyroperoxidase (TPO), gene 445522; assay: CCTE_Simmons_GUA_TPO: CCTE's Guaiacol Assay for Thyroperoxidase (TPO) Inhibition, Simmons Lab (AID 2283750)
How it was run: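 Porcine thyroid microsomes (25 ug) in 200mM potassium phosphate, preincubated 30 s at 37C with compound (8 concentrations, 5 nM–87.5 uM) and 35mM guaiacol; 1mM H2O2 starts reaction. Absorbance change at 450nm over first 80 s; loss of signal versus DMSO, three replicates.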

[5] = biological target: Luciferin 4-monooxygenase (Photinus pyralis) (UniProt P08659); assay: CCTE_Simmons_QuantiLum_inhib_2: CCTE's Firefly Luciferase Inhibition Assay, Simmons Lab (AID 2283767);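 as to AC50: potency for inhibitors that lower luciferase luminescence relative to DMSO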
How it was run: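 Luminescence loss relative to DMSO vehicle defines inhibition; detection reagent containing 150 uM D-luciferin and 147 uM dATP (final, pH 7.8) is injected immediately before each read. Enzyme is preincubated with an 8-point titration (5 nM–87.5 uM final) for 30 min at 37C.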

[6] = ArunA_CellTiter_hNC: Viability Assessment in the ArunA Biomedical's Oris Neural Crest (hNC) Cell Migration Assay (AID 2283752)
How it was run: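 Cell titer was measured with the CellTiter Aqueous One reagent after 72 h of chemical dosing. Cells were H9-derived embryonic neural crest stem cells seeded on Matrigel, 60,000 per well, and given 16 h at 37C beforehand.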

[7] = ArunA_CellTiter_hNP: Viability Assessment in the ArunA Biomedical's Oris Neural Crest (hNC) Cell Migration Assay (AID 2283753)
How it was run: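 H9-derived hNP1 neuroprogenitors, 60,000/well on Matrigel, cultured 16 h, then 72 h chemical exposure in test medium. Cell titer via CellTiter Aqueous One; positive-direction fit vs DMSO.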

[8] = ArunA_Migration_hNP: ArunA Biomedical's Oris Neuroprogenitor (hNP) Cell Migration Assay (AID 2283754)
How it was run: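 Human H9-derived hNP1 neuroprogenitors on Matrigel with LIF/bFGF, plated around seeding stoppers for 16 h at 37C; stoppers removed at start of 72 h chemical exposure. Calcein-AM staining, fluorescence 494/517 nm in detection zone; loss-of-signal vs DMSO; cytochalasin D control.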

[9] = ArunA_Migration_hNC: ArunA Biomedical's Oris Neural Crest (hNC) Cell Migration Assay (AID 2283755)
How it was run: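 Human H9-derived neural crest stem cells, 60,000/well on Matrigel, 16 h at 37C, then 72 h chemical exposure after seeding-stopper removal. Migration into detection zone read as calcein-AM fluorescence (ex494/em517), relative to DMSO.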

[10] = ArunA_NOG_NucleusCount: ArunA Biomedical's Neurite Outgrowth (NOG) Assay for Nucleus Count (AID 2283756)
How it was run: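 Human H9-derived differentiated neurons were exposed for 48 h right after seeding. Hoechst-stained nuclei gated by size and intensity were counted by automated high-content imaging as viable neurons. Loss of signal vs DMSO.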

[11] = test system: zebrafish Androgen Receptor (AR), gene 100005148; assay: ATG_zfAR_XSP1: Attagene TRANS-FACTORIAL Multi-Species (XSP1) HepG2 Assay for zebrafish Androgen Receptor (AR) (AID 2283771)
How it was run: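 HepG2 cells were transiently transfected with a zebrafish AR-GAL4 reporter system and partially stimulated with 3 nM 6-alpha-fluorotestosterone. Reporter mRNA was measured after 24 h dosing by RT-PCR with capillary electrophoresis, and gain-of-signal was fitted relative to DMSO.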

[12] = biological target: zebrafish Estrogen Receptor (ESR1), esr1 (gene 259252) (UniProt P57717); assay: ATG_zfER1_XSP1: Attagene TRANS-FACTORIAL Multi-Species (XSP1) HepG2 Assay for zebrafish Estrogen Receptor (ESR1) (AID 2283772)
How it was run: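 Readout: fluorescent reporter mRNA, RT-PCR plus FAM labelling, HpaI digest, capillary electrophoresis; gain-of-signal fit vs DMSO. HepG2, transient multi-reporter TRANS (NR-GAL4 chimera), 24 h chemical exposure, 3 nM 6-alpha-fluorotestosterone co-added.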

[13] = test system: zebrafish Estrogen Receptor (ESR2B), gene 317733; assay: ATG_zfER2b_XSP1: Attagene TRANS-FACTORIAL Multi-Species (XSP1) HepG2 Assay for zebrafish Estrogen Receptor (ESR2B) (AID 2283773)
How it was run: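 HepG2 cells transiently transfected with GAL4-UAS reporter units for chimeric zebrafish ER2b-Gal4, with 3 nM 6-alpha-fluorotestosterone present; reporter mRNA measured 24 h after dosing by RT-PCR and capillary electrophoresis, gain versus DMSO.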

[14] = test system: frog Estrogen Receptor (ESR2), gene 100174814; assay: ATG_frER2_XSP1: Attagene TRANS-FACTORIAL Multi-Species (XSP1) HepG2 Assay for frog Estrogen Receptor (ESR2) (AID 2283774)
How it was run: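 HepG2 cells transiently transfected with GAL4-UAS reporter units expressing chimeric frog ER-Gal4; 3 nM 6-alpha-fluorotestosterone present. After 24 h dosing, reporter mRNA quantified by RT-PCR and capillary electrophoresis; gain-of-signal fitted relative to DMSO.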

[15] = test system: zebrafish Estrogen Receptor (ESR2A), gene 317734; assay: ATG_zfER2a_XSP1: Attagene TRANS-FACTORIAL Multi-Species (XSP1) HepG2 Assay for zebrafish Estrogen Receptor (ESR2A) (AID 2283778)
How it was run: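 HepG2 cells transiently transfected with GAL4-UAS reporter units driven by a zebrafish ESR2A–Gal4 chimera; 24 h compound exposure with 3 nM 6-alpha-fluorotestosterone present. Reporter mRNA measured by RT-PCR with fluorescent capillary electrophoresis, fitted positive versus DMSO.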

[16] = biological target: chicken Estrogen Receptor (ESR1), ESR1 (gene 396099) (UniProt P06212); assay: ATG_chERa_XSP1: Attagene TRANS-FACTORIAL Multi-Species (XSP1) HepG2 Assay for chicken Estrogen Receptor (ESR1) (AID 2283779)
How it was run: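 HepG2 cells transiently transfected with GAL4-UAS reporter units for chimeric chicken ERα-Gal4, dosed 24 h with 3 nM 6-alpha-fluorotestosterone present. Reporter mRNA by RT-PCR and capillary electrophoresis; gain-of-signal fit versus DMSO.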

[17] = test system: frog Estrogen Receptor (ESR1), gene 398734; assay: ATG_frER1_XSP1: Attagene TRANS-FACTORIAL Multi-Species (XSP1) HepG2 Assay for frog Estrogen Receptor (ESR1) (AID 2283777)
How it was run: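 HepG2 cells transiently transfected with frog ER–GAL4 chimera and GAL4-UAS reporter, with 3 nM 6-alpha-fluorotestosterone present; 24 h dosing, reporter mRNA quantified by RT-PCR and capillary electrophoresis, gain of signal versus DMSO.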

[18] = test system: chicken Androgen Receptor (AR), gene 422165; assay: ATG_chAR_XSP1: Attagene TRANS-FACTORIAL Multi-Species (XSP1) HepG2 Assay for chicken Androgen Receptor (AR) (AID 2283768)
How it was run: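 HepG2 cells transiently transfected with multiplexed GAL4-UAS reporter units expressing chimeric chicken AR-Gal4; 3 nM 6-alpha-fluorotestosterone for partial AR stimulation; 24 h after dosing, reporter mRNA by RT-PCR and capillary electrophoresis, gain-of-signal versus DMSO.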

Chain of zebrafish Estrogen Receptor (ESR1), esr1 (gene 259252) (P57717 whole entry, looked up, the tested form may be a part): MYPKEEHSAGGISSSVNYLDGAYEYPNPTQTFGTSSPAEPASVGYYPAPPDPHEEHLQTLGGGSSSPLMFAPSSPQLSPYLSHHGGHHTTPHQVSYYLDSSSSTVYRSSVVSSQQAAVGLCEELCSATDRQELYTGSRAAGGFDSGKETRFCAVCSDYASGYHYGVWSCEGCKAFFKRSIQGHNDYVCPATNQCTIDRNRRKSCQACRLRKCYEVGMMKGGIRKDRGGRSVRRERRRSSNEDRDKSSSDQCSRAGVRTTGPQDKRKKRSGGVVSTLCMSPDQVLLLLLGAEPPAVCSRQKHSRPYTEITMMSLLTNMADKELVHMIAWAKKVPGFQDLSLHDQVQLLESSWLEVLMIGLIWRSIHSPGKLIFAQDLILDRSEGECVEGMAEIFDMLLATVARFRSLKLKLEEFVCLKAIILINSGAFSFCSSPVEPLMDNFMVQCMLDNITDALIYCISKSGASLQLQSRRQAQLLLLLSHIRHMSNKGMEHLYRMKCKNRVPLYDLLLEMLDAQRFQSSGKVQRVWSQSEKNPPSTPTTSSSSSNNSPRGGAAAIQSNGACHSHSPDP
Chain of chicken Estrogen Receptor (ESR1), ESR1 (gene 396099) (P06212 whole entry, looked up, the tested form may be a part): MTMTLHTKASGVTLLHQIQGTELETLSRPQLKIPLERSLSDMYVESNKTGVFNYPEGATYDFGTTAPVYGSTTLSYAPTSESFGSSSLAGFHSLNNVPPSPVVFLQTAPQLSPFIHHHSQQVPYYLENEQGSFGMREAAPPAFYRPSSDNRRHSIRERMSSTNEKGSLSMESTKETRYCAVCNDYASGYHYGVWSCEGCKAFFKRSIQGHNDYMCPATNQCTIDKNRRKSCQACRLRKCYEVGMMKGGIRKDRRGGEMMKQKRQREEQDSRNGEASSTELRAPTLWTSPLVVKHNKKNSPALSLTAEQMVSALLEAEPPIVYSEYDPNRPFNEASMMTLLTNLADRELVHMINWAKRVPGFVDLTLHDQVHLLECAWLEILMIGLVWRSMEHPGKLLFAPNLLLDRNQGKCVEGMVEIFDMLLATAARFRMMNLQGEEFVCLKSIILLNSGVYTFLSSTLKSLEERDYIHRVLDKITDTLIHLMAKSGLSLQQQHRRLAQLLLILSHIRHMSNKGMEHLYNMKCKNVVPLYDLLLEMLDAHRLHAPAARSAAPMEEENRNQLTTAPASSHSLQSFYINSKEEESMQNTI
Chain of Luciferin 4-monooxygenase (Photinus pyralis) (P08659 whole entry, looked up): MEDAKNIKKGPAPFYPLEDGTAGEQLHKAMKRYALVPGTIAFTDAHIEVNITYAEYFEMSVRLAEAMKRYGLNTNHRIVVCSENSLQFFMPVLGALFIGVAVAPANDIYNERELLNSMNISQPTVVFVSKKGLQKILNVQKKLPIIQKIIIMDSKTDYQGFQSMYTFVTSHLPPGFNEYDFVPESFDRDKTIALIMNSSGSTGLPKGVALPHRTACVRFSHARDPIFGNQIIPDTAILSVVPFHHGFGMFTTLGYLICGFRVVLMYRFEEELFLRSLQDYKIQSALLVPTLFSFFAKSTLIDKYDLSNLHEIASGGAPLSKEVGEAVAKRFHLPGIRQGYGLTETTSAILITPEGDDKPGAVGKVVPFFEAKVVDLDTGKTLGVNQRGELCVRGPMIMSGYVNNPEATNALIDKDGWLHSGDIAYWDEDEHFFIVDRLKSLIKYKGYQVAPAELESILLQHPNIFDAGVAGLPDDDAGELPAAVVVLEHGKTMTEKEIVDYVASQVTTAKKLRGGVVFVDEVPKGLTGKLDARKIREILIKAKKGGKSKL

## Cc1ccc(N=CN(C)C=Nc2ccc(C)cc2C)c(C)c1
[1]
  outcome: inactive
[2]
  AC50: 14.5 µM (active)
[3]
  AC50: 17.6 µM (active)

## CCOc1nc(F)cc2nc(S(=O)(=O)Nc3c(Cl)cccc3Cl)nn12
[1]
  outcome: inactive
[4]
  AC50: 55 µM (active)
[5]
  outcome: inactive

## Cc1nc(N(C)C)nc(OC(=O)N(C)C)c1C
[1]
  outcome: inactive

## COc1ccc(-c2ccccc2)cc1NNC(=O)OC(C)C
[1]
  outcome: inactive
[6]
  outcome: inactive
[7]
  outcome: inactive
[8]
  outcome: inactive
[9]
  outcome: inactive
[10]
  outcome: inactive
[5]
  AC50: 0.556 µM (active)
[3]
  outcome: inactive

## CCNC(=O)NC(=O)C(C#N)=NOC
[1]
  AC50: 32.4 µM (active)
[5]
  outcome: inactive
[3]
  outcome: inactive

## O=c1n(Cl)c(=O)n(Cl)c(=O)n1Cl
[1]
  outcome: inactive
[5]
  outcome: inactive
[2]
  outcome: inactive
[3]
  outcome: inactive

## CCNP(=S)(OC)O/C(C)=C/C(=O)OC(C)C (stereo not drawn)
[1]
  outcome: inactive
[5]
  outcome: inactive
[3]
  outcome: inactive

## CNC(=O)N(C)c1nnc(C(C)(C)C)s1
[1]
  outcome: inactive
[2]
  outcome: inactive
[3]
  outcome: inactive

## CCOP(=S)(OCC)Oc1nc(Cl)n(C(C)C)n1
[1]
  outcome: inactive
[5]
  outcome: inactive
[3]
  outcome: inactive

## CSC(=O)c1c(C(F)F)nc(C(F)(F)F)c(C(=O)SC)c1CC(C)C
[1]
  outcome: inactive
[11]
  outcome: inactive
[12]
  outcome: inactive
[13]
  AC50: 32.3 µM (active)
[14]
  AC50: 0.955 µM (active)
[3]
  AC50: 37.4 µM (active)
[15]
  outcome: inactive
[16]
  outcome: inactive

## CCN(CC)C(=O)C(C)Oc1cccc2ccccc12 (stereo not drawn)
[1]
  outcome: inactive
[5]
  AC50: 0.000739 µM (active)
[12]
  outcome: inactive
[13]
  AC50: 27.1 µM (active)
[14]
  AC50: 27.4 µM (active)
[2]
  outcome: inactive
[3]
  outcome: inactive
[17]
  AC50: 24.8 µM (active)
[15]
  AC50: 25.8 µM (active)
[16]
  outcome: inactive

## CC1(C)C(C=C(Cl)Cl)C1C(=O)OC(C#N)c1cccc(Oc2ccccc2)c1 (stereo not drawn)
[1]
  AC50: 1.14 µM (active)
[18]
  outcome: inactive
[12]
  outcome: inactive
[13]
  AC50: 72.5 µM (active)
[14]
  AC50: 27.3 µM (active)
[3]
  outcome: inactive
[17]
  AC50: 2.24 µM (active)
[15]
  outcome: inactive
[16]
  outcome: inactive

## COC(=O)NS(=O)(=O)c1ccc(N)cc1
[1]
  outcome: inactive
[4]
  AC50: 136 µM (active)
[5]
  AC50: 0.149 µM (active)
[3]
  outcome: inactive

## COP(=S)(OC)SCn1nnc2ccccc2c1=O
[1]
  outcome: inactive
[4]
  AC50: 49.6 µM (active)
[5]
  outcome: inactive
[3]
  AC50: 64.7 µM (active)

## CS(=O)(=O)c1ccc(C(=O)C2C(=O)CCCC2=O)c([N+](=O)[O-])c1
[1]
  outcome: inactive
[5]
  outcome: inactive
